19 compounds from PubChem BioAssay (EPA / NIEHS) can be followed below.

Inconclusive results are not listed. Calls of active or inactive are those of the source. Rule for the calls: active = hit-call score of the fitted dose curve at least 0.9, where 1 is the maximum; inconclusive = response in the unintended direction; inactive = score below 0.9.

Assay [1] has as its target Estrogen receptor beta (Homo sapiens) (UniProt Q92731). The assay is described as follows: OT_ER_ERbERb_0480: Odyssey Thera (OT) 8-hour HEK293T Protein-Complementation Assay for Estrogen Receptor-beta/-beta Homodimer (AID 2283357).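 Note: active means signal gain over DMSO baseline.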 An outline of the steps: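 Fluorescence intensity, nuclear for agonists and nuclear plus cytoplasmic for antagonists, was quantified by laser scanning cytometry versus vehicle after 8 h treatment. The cells were HEK293T stably carrying ER beta LBD fragment-complementation partners.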

Assay [2] addresses Retinoic acid receptor alpha (Homo sapiens) (UniProt P10276). Nature of the assay: NVS_NR_hRAR_Antagonist: NovaScreen (NVS) Nuclear Receptor Binding Assay for human Retinoic Acid Alpha Receptor Antagonism (RAR) (AID 2283358). The essentials:
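Cell-free TR-FRET binding assay with extracted human RARalpha in antagonist mode, read 2 h after dosing. Loss of signal was fitted relative to DMSO; the primary screen used 25 uM in duplicate, with concentration series on follow-up.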

For a further assay, the target named is PGR (gene 5241) (UniProt P06401). Nature of the assay: NVS_NR_hPR: NovaScreen (NVS) Nuclear Receptor Binding Assay for human Progestron Receptor (PR) (AID 2283360).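 Note: active means loss of bound radioligand signal versus DMSO baseline.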 An outline of the steps: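 T47D lysate; tritiated or iodinated radioligand; scintillation count at 18 h. DMSO = negative control/baseline. Primary: 25 uM, duplicate. Secondary: concentration series for actives.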

For assay [3], the target named is human Thyroid Receptor Alpha (TRa), THRA (gene 7067) (UniProt P10827). Nature of the assay: NVS_NR_hTRa_Antagonist: NovaScreen (NVS) Nuclear Receptor Binding Assay for human Thyroid Receptor Alpha Antagonism (TRa) (AID 2283362).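 Note: activity is loss of signal relative to DMSO baseline.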 An outline of the steps: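 Cell-free AlphaLISA chemiluminescent binding read 1 h after dosing, antagonist mode; signal loss versus DMSO baseline. Primary screen in duplicate at 25 uM, then concentration series for actives.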

The target in assay [4] is guinea pig Sigma Receptor, Non-selective Binding, SIGMAR1 (gene 100135589) (UniProt Q60492). Nature of the assay: NVS_OR_gSIGMA_NonSelective: NovaScreen (NVS) Nuclear Receptor Binding Assay for guinea pig Sigma Receptor, Non-selective Binding (AID 2283367). An outline of the steps: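 Radioligand displacement on guinea pig brain membranes, read by filter-based scintillation counting 1 h after dosing. Loss of signal versus DMSO; initial duplicate single-point screen at 25 uM, actives followed in concentration series.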

Assay [5] has as its target Peroxisome proliferator-activated receptor gamma (Homo sapiens) (UniProt P37231). The assay is described as follows: NVS_NR_hPPARg: NovaScreen (NVS) Nuclear Receptor Binding Assay for human Peroxisome Proliferator-activated Receptor gamma (PPARg) (AID 2283370). The essentials: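 Cell-free fluorescence polarization binding to human PPARg protein, read 2 h after dosing. Primary screen in duplicate at 25 uM, actives followed in concentration series; loss of signal relative to DMSO scored.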

In assay [6] the target is Estrogen receptor (Homo sapiens) + Estrogen receptor beta (Homo sapiens) (UniProt P03372+Q92731). Nature of the assay: OT_ER_ERaERb_1440: Odyssey Thera (OT) 24-hour HEK293T Protein-Complementation Assay for Estrogen Receptor-alpha/-beta Homodimer (AID 2283356).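 Note: heteromer of ER alpha and ER beta binding domains; hits raise reporter fluorescence and both agonists and antagonists give an increase.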 An outline of the steps:
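HEK293T stably expressing a PCA of ER alpha LBD (aa 310-547) and ER beta LBD (aa 263-489). After 24 h compound exposure, mean fluorescence intensity in nucleus (agonists) or nucleus and cytoplasm (antagonists) measured by laser scanning cytometry versus vehicle.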

Assay [7] concerns the target Norway rat Vesicular Monoamine Transporter (VMAT2), neurotransmitter transporter, Slc18a2 (gene 25549) (UniProt Q01827). Nature of the assay: NVS_TR_rVMAT2: NovaScreen (NVS) Transporter Assay for Norway rat Vesicular Monoamine Transporter (VMAT2), neurotransmitter transporter (AID 2283376).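 Note: actives lower the bound radioligand signal below the DMSO level.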 An outline of the steps: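 Radioligand displacement binding on rat forebrain tissue preparation, filter-based scintillation read-out 1 hour after dosing. Primary screen in duplicate at 25 uM, then concentration series for actives; loss of signal versus DMSO.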

The target in assay [8] is Glucocorticoid receptor (Homo sapiens) (UniProt P04150). Nature of the assay: NVS_NR_hGR: NovaScreen (NVS) Nuclear Receptor Binding Assay for human Glucocorticoid Receptor (GR) (AID 2283363).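 For AC50: activity is loss of specific radioligand binding signal relative to DMSO.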 The essentials: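 Cell-free radioligand displacement assay on extracted human GR, read 16 h after dosing by filter-based scintillation counting. Screened in duplicate at 25 uM, then concentration series for actives; loss of signal versus DMSO baseline.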

Assay [9] deals with guinea pig Dopamine Transporter (DAT), gene 100714898. Nature of the assay: NVS_TR_gDAT: NovaScreen (NVS) Transporter Assay for guinea pig Dopamine Transporter (DAT) (AID 2283369).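 Note: active compounds lower bound radioligand signal relative to DMSO.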 An outline of the steps:
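Guinea pig striatal membranes, cell-free radioligand binding with filter-based scintillation counting, read 2 h after dosing. Loss of signal versus DMSO baseline; single-concentration primary (25 uM) then concentration-response up to 50 uM.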

Assay [10] addresses human Serotonin Transporter (SERT), SLC6A4 (gene 6532) (UniProt P31645). Nature of the assay: NVS_TR_hSERT: NovaScreen (NVS) Transporter Assay for human Serotonin Transporter (SERT) (AID 2283372). The essentials:
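Radioligand binding to native SERT in human platelet membranes, read by filter-based scintillation counting 1 h after dosing. Primary screen in duplicate at 25 uM; actives followed up in concentration series; loss of signal versus DMSO baseline.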

Assay [11] addresses human Dopamine Transporter (DAT), SLC6A3 (gene 6531) (UniProt Q01959). Nature of the assay: NVS_TR_hDAT: NovaScreen (NVS) Transporter Assay for human Dopamine Transporter (DAT) (AID 2283374).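 Note: activity means loss of bound radioligand signal relative to DMSO.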 The essentials: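 Cell-free radioligand displacement binding at human DAT, 1 h after dosing, with filtration and scintillation counting. Primary screen in duplicate at 25 uM, actives then in concentration series. Loss of bound signal versus DMSO scored.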

For assay [12], the target named is rat Serotonin Transporter (SERT), Slc6a4 (gene 25553) (UniProt P31652). Nature of the assay: NVS_TR_rSERT: NovaScreen (NVS) Transporter Assay for rat Serotonin Transporter (SERT) (AID 2283375). An outline of the steps:
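Rat forebrain membranes; radioligand displacement at SERT read by filter-based scintillation counting, 1 h after dosing. Screened in duplicate at 25 uM, actives then run in concentration series; loss of signal versus DMSO baseline.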

The subject of assay [13] is rat Norepinephrine Transporter (NET), gene 83511. Nature of the assay: NVS_TR_rNET: NovaScreen (NVS) Transporter Assay for rat Norepinephrine Transporter (NET) (AID 2283373). An outline of the steps:
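Rat forebrain membranes; radioligand binding measured by filter-based scintillation counting 1 hour after dosing. Loss of specific binding versus DMSO baseline scored; primary screen in duplicate at 25 uM, actives followed up in concentration series.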

Assay [14] concerns the target human Norepinephrine Transporter (NET), SLC6A2 (gene 6530) (UniProt P23975). Nature of the assay: NVS_TR_hNET: NovaScreen (NVS) Transporter Assay for human Norepinephrine Transporter (NET) (AID 2283377).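 Note: displacement of radioligand from human NET seen as loss of scintillation signal.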 An outline of the steps: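 Cell-free radioligand binding using CHO-derived membrane protein expressing human NET, read by filter scintillation counting 1 h after dosing; loss of signal vs DMSO. Initial duplicate screen at 25 uM, actives retested in concentration series.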

The target of assay [15] is human Adenosine Transporter (Adot), SLC29A1 (gene 2030) (UniProt Q99808). Nature of the assay: NVS_TR_hAdoT: NovaScreen (NVS) Transporter Assay for human Adenosine Transporter (Adot) (AID 2283368). The essentials: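 U937-derived membranes, cell-free radioligand binding, filter scintillation 1 h after dosing. 25 uM duplicate screen; hits (e.g. 30% inhibition) run in concentration-response up to 50 uM; loss of signal versus DMSO.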

The target of assay [16] is Nuclear receptor subfamily 1 group I member 2 (Homo sapiens) (UniProt O75469). The assay is described as follows: NVS_NR_hPXR: NovaScreen (NVS) Nuclear Receptor Binding Assay for human Pregnane X Receptor (PXR) (AID 2283365).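 Note: a drop in FRET signal versus DMSO baseline means the compound binds.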 The essentials: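 Cell-free TR-FRET binding assay with extracted human PXR protein, read 2 h after dosing. Primary screen run in duplicate at 25 uM, actives followed in concentration series; loss of signal fitted against DMSO baseline.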

human Thyroid Receptor Alpha (TRa), THRA (gene 7067), sequence (P10827 whole entry, looked up): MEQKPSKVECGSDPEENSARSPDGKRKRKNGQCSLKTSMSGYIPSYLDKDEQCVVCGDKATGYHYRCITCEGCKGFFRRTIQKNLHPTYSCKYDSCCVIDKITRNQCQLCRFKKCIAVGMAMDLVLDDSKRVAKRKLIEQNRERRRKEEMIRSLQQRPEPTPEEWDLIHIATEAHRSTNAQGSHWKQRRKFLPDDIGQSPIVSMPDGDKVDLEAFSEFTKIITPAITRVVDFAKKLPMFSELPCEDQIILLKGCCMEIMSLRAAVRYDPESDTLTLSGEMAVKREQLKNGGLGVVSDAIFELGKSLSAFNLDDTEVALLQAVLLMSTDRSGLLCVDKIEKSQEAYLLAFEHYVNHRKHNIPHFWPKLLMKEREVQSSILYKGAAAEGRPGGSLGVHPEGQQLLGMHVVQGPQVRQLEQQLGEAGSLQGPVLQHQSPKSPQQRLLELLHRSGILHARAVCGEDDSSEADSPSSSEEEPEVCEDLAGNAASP
human Dopamine Transporter (DAT), SLC6A3 (gene 6531), sequence (Q01959 whole entry, looked up): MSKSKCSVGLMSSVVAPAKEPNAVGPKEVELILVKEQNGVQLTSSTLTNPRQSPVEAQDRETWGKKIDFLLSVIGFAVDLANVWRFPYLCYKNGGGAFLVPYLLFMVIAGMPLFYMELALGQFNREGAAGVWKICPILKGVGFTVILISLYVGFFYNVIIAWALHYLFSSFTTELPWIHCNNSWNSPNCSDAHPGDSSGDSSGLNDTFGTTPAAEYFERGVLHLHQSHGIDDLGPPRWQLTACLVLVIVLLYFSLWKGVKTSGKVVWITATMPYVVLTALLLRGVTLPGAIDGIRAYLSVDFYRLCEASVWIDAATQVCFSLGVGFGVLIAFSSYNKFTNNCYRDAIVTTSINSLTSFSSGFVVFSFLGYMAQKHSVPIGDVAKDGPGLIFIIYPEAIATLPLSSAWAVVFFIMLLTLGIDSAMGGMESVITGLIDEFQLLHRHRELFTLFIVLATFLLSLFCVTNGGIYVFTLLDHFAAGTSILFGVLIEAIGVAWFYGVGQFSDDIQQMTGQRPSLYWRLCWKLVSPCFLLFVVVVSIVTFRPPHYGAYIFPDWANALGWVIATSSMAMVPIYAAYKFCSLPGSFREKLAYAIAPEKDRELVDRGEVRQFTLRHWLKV
Glucocorticoid receptor (Homo sapiens), sequence (P04150 whole entry, looked up): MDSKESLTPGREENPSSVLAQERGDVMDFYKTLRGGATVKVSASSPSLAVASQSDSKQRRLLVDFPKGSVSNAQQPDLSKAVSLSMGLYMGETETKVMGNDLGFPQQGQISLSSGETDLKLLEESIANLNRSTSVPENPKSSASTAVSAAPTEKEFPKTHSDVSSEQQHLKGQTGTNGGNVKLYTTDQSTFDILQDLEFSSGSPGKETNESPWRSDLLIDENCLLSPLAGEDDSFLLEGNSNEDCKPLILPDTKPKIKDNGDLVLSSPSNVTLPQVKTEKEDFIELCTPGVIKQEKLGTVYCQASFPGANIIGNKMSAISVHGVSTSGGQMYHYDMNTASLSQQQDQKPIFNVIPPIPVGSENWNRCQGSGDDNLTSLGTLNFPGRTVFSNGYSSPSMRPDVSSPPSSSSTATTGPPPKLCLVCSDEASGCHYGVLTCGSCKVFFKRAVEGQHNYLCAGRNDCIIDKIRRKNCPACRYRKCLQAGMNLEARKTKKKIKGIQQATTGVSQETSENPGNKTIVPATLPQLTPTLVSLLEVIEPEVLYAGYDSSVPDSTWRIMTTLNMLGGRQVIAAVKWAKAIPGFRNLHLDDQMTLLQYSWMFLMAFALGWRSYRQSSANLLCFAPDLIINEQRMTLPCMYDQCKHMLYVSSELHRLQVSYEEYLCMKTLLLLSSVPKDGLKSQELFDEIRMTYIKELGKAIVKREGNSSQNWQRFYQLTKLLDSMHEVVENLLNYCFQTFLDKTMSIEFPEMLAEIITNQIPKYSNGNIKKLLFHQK
Estrogen receptor beta (Homo sapiens), sequence (Q92731 whole entry, looked up, the tested form may be a part): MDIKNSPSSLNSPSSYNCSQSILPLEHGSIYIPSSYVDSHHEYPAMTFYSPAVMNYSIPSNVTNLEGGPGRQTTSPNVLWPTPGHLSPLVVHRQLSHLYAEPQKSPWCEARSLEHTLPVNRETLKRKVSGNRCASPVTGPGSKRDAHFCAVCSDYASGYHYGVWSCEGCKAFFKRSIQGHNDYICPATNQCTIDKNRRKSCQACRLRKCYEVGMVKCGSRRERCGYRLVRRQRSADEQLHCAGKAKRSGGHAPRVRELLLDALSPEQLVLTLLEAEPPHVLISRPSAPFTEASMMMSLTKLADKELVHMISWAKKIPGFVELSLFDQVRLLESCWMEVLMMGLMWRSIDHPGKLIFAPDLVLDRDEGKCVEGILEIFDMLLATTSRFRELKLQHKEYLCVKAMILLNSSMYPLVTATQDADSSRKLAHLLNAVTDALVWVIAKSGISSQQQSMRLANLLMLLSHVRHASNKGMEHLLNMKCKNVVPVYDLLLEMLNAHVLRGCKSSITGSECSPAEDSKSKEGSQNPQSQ
Retinoic acid receptor alpha (Homo sapiens), sequence (P10276 whole entry, looked up): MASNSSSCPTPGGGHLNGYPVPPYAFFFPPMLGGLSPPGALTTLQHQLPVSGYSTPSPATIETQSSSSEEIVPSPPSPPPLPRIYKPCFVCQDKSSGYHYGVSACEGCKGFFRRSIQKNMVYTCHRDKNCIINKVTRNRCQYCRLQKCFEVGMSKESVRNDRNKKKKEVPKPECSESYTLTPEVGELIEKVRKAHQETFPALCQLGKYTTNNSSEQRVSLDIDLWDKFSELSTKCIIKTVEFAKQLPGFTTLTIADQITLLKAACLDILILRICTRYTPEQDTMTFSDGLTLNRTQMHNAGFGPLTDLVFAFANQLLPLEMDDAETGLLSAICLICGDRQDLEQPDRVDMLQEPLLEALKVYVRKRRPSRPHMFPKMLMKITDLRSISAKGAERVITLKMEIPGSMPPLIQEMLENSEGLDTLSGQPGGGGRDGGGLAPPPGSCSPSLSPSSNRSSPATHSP
Estrogen receptor (Homo sapiens) + Estrogen receptor beta (Homo sapiens), sequence (P03372 whole entry, looked up, the tested form may be a part): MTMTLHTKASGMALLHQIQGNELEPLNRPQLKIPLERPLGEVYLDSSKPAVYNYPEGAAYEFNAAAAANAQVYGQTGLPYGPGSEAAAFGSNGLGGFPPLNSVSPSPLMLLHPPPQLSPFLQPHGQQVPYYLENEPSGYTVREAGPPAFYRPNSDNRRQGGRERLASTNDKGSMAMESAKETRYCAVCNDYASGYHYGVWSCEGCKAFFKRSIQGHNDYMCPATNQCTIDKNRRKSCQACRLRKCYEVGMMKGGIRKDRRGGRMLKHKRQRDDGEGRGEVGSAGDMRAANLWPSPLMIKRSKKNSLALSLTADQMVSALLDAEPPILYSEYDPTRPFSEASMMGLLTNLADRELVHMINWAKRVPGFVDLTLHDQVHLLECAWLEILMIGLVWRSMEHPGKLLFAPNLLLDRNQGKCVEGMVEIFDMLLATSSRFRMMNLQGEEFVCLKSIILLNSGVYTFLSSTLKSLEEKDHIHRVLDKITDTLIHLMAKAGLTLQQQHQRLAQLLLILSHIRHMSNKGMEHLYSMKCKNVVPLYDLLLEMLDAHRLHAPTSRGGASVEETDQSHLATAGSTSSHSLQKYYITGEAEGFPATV
Estrogen receptor (Homo sapiens) + Estrogen receptor beta (Homo sapiens), sequence (Q92731 whole entry, looked up, the tested form may be a part): as the sequence (Q92731 whole entry, looked up, the tested form may be a part) above
rat Serotonin Transporter (SERT), Slc6a4 (gene 25553), sequence (P31652 whole entry, looked up): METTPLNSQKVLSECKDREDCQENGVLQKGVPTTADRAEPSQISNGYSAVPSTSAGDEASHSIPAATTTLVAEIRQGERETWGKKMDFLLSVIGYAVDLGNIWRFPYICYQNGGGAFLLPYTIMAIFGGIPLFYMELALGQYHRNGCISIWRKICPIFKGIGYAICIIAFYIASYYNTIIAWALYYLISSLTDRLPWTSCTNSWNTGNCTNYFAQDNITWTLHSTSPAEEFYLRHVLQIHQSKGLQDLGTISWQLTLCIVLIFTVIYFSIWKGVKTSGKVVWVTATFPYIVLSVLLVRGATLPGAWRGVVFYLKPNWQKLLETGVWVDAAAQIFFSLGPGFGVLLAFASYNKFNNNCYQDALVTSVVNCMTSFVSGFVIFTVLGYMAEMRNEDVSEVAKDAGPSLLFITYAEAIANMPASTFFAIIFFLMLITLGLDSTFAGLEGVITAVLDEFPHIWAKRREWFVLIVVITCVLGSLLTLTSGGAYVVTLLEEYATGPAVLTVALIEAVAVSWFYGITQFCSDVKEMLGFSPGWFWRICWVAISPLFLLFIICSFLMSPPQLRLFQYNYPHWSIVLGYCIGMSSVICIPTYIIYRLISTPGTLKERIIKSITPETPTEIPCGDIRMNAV
guinea pig Sigma Receptor, Non-selective Binding, SIGMAR1 (gene 100135589), sequence (Q60492 whole entry, looked up): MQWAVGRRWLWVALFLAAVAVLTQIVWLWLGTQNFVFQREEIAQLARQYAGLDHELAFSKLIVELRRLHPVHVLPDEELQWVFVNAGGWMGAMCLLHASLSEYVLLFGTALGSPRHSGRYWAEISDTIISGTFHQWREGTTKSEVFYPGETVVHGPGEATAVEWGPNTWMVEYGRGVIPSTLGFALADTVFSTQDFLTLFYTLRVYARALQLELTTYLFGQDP

For `CCOC(=O)CC(SP(=O)(OC)OC)C(=O)OCC` (centres undefined), the outcome (in [1]; in [2]; in the assay with PGR (gene 5241); in [3]; in assay [4]; in [5]) was inactive.

Take `CCCCSP(=O)(SCCCC)SCCCC`: the outcome in assay [1] was inactive.

As for `CSc1nc(NC(C)C)nc(NC(C)C)n1`, the result in assay [6], in [1] and in assay [7] was inactive.

On to `CSC1=N[C@@](C)(c2ccccc2)C(=O)N1Nc1ccccc1`, for which the outcome in [1] was inactive.

For `CCc1cccc(CC)c1N(COC)C(=O)CCl`, the outcome in [6] was inactive. Moreover, in assay [5], the AC50 (in general, the midpoint of the concentration-response curve, whichever way the signal moves) is 21.2 µM (active).

Take `CCOP(=S)(OCC)SCCSCC`: the outcome in assay [1], in assay [2], in [8] and in assay [5] was inactive.

On to `Nc1nc(N)nc(NC2CC2)n1`, for which, in assay [1], the compound was called inactive.

As for `Nc1c(Cl)cc([N+](=O)[O-])cc1Cl`, the result in [6], in assay [1], in assay [2], in [9], in [5] and in [10] was inactive. Moreover, the figures for the AC50 in assay [11] and in assay [12] were 25 µM (active) and 3.3 µM (active), respectively.

For the compound `CSc1nnc(C(C)(C)C)c(=O)n1N`, the result in assay [1], in [2] and in [11] was inactive.

Take `Cc1cc(C2CC2)nc(Nc2ccccc2)n1`: the AC50 in [6] was 40 µM (active); in [1] it was 50 µM (active); in assay [13] it was 5.69 µM (active); in [14], 3.82 µM (active). In addition, the result in assay [2] and in [7] was inactive.

`CCCCOC(=O)[C@@H](C)Oc1ccc(Oc2ccc(C#N)cc2F)cc1`: the outcome in [6], in assay [1] and in assay [11] was inactive.

Consider `COP(=O)(OC)OC(Br)C(Cl)(Cl)Br` (centres undefined), for which, in [6], the outcome was inactive.

For `N#CSCSC#N`, the result in assay [1] and in assay [2] was inactive.

On to `COc1ccc(C(=CC(=O)N2CCOCC2)c2ccc(Cl)cc2)cc1OC`, for which the compound was called inactive in assay [1], in [2], in assay [10] and in assay [12]. For the same compound, the AC50 in [8] is 13.4 µM (active); in assay [15] it was 9.48 µM (active).

As for `CCOP(=O)(NC(C)C)Oc1ccc(SC)c(C)c1` (centres undefined), the compound was classed as inactive in assay [1], in assay [2] and in assay [5].

As for `CC1=NNC(=O)N(/N=C/c2cccnc2)C1`, the result in assay [1] and in [2] was inactive.

As to `CC(C1CC1)C(O)(Cn1cncn1)c1ccc(Cl)cc1` (centres undefined), the AC50 in [1] was 29.6 µM (active); in assay [11], 0.175 µM (active). The compound was called inactive (in assay [2]; in the assay with PGR (gene 5241); in [3]; in [16]).

For the compound `CCc1cccc(C)c1N(C(=O)CCl)C(C)COC` (centres undefined), the compound was called inactive in [1], in assay [2], in assay [4] and in assay [5].

Regarding `CC(C)N(C(=O)SCC(Cl)=C(Cl)Cl)C(C)C`, the call in [1], in [2], in assay [3], in [8], in assay [16] and in [12] was inactive. Besides, in assay [11], the AC50 is 7.84 µM (active).
